The results in this text go back to the supplement of paper PMC6411743.

Compound in the experiment: Nc1nc2c(ncn2[C@@H]2O[C@H](COP(=O)(O)OP(=O)(O)OP(=O)(O)O)[C@@H](O)[C@H]2O)c(=O)[nH]1 [guanosine triphosphate]
Briefly: NP40-soluble protein abundance relative to vehicle (solubility fold change) (ratio); higher = more soluble protein in presence of GTP. The protocol: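 Solubility proteome profiling in Jurkat crude lysate. Lysate was treated with Mg-GTP (0.1-10 mM) for 10 min at room temperature and 3 min at 37 °C, then solubilised with 0.8% NP40 and benzonase, followed by ultracentrifugation. Proteins were quantified by TMT10 LC-MS/MS; the value is the NP40-soluble abundance relative to the NP40-processed vehicle, from 3 independent experiments.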

± gives the standard deviation of the averaged measurements. Of roughly 5,400 targets only a part is listed; those with the largest changes were picked by preference.

Sequence of UniProt Q8N2K0 (Q8N2K0 whole entry): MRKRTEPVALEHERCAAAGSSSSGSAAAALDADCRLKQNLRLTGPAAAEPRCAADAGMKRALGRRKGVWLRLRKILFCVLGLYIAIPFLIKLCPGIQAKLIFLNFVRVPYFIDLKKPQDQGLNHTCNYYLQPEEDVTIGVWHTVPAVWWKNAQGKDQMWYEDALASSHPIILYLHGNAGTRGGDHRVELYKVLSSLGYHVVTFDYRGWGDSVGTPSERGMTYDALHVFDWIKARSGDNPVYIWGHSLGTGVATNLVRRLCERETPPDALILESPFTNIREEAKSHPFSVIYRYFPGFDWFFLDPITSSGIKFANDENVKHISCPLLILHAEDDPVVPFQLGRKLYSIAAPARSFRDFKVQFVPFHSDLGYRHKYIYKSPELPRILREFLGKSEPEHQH
Sequence of UniProt Q08211 (Q08211 whole entry): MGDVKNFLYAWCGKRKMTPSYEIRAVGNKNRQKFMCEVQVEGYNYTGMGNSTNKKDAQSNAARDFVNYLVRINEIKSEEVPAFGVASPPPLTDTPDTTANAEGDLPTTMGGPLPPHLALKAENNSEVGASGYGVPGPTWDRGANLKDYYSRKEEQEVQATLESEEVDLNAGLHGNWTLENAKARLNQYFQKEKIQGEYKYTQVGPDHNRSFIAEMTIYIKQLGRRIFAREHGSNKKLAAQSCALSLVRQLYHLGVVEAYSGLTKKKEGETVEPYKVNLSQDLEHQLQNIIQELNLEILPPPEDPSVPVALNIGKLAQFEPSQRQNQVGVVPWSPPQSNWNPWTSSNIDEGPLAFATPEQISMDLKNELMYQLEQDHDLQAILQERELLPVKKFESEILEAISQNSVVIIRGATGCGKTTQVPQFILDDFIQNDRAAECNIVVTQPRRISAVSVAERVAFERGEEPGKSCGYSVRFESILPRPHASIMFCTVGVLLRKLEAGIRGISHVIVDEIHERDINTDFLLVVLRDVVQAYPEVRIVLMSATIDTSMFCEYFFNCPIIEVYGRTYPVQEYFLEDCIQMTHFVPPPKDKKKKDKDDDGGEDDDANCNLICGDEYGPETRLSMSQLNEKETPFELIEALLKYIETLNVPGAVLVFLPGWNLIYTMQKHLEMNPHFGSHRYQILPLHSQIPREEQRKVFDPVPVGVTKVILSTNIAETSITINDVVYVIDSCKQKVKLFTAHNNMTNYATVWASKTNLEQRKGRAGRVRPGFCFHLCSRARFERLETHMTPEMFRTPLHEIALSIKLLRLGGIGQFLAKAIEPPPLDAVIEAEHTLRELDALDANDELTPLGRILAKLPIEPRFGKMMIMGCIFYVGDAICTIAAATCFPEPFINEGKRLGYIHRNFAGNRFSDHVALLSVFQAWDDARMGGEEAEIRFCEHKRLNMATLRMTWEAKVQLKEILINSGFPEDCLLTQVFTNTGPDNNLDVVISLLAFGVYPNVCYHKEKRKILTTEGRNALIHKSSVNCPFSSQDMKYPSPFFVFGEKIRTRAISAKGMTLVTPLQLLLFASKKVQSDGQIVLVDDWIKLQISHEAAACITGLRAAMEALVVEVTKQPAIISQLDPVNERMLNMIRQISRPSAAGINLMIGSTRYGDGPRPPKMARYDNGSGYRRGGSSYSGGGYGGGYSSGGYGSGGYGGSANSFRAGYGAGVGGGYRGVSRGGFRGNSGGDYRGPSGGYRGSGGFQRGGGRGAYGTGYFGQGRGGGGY
Sequence of UniProt Q13496 (Q13496 whole entry): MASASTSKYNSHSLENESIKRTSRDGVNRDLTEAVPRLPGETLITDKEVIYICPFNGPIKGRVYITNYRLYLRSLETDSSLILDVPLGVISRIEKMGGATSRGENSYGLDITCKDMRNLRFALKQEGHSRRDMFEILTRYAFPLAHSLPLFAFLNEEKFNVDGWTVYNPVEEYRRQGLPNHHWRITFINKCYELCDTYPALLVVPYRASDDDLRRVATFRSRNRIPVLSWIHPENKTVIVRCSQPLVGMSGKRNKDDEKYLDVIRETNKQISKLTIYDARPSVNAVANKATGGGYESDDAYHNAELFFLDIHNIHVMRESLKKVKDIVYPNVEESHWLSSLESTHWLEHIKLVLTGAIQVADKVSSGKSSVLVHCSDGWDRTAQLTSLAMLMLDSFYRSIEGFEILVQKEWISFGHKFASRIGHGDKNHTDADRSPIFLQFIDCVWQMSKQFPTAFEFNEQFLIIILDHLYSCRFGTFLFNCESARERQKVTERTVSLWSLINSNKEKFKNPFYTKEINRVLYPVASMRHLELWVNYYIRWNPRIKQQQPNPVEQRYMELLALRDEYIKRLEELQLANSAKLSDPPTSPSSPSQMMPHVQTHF
Sequence of UniProt Q6I9Y2 (Q6I9Y2 whole entry): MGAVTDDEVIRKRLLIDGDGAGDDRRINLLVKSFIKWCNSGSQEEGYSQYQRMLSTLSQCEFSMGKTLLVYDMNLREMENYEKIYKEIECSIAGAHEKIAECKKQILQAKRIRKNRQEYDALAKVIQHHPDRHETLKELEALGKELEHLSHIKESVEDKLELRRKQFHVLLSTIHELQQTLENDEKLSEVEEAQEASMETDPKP
Sequence of UniProt Q86SZ2 (Q86SZ2 whole entry): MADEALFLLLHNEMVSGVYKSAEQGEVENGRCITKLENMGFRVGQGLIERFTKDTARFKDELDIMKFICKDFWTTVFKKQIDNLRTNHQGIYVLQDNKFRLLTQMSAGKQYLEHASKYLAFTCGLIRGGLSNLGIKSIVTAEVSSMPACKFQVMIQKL

Turning to TRAPPC6B (UniProt Q86SZ2), the NP40-soluble protein abundance by setting is: (concentration: 0.1mM) 1.06 ± 0.015; (concentration: 0.5mM) 0.988 ± 0.077; (concentration: 1mM) 0.954 ± 0.058; (concentration: 2mM) 0.997 ± 0.092; (concentration: 4mM) 0.999 ± 0.049; (concentration: 6mM) 0.963 ± 0.088. Moreover, the NP40-soluble protein abundance is, setting by setting: (concentration: 8mM) 0.885 ± 0.017; (concentration: 10mM) 0.958 ± 0.065.
As to THOC7 (UniProt Q6I9Y2), the NP40-soluble protein abundance was 0.999 ± 0.13 (concentration: 0.1mM); 1.15 ± 0.095 (concentration: 0.5mM); 1.6 ± 0.23 (concentration: 1mM); 1.92 ± 0.32 (concentration: 2mM); 2.31 ± 0.58 (concentration: 4mM); 2.51 ± 0.63 (concentration: 6mM). Further, the NP40-soluble protein abundance turned out to be 2.43 ± 0.56 (concentration: 8mM) and 2.78 ± 0.98 (concentration: 10mM).
Turning to UniProt Q8N2K0|Q8N2K0-2, the NP40-soluble protein abundance reads like this: (concentration: 0.1mM) 1.09 ± 0.011; (concentration: 0.5mM) 1.04 ± 0.051; (concentration: 1mM) 1.01 ± 0.017; (concentration: 2mM) 1.017 ± 0.0025; (concentration: 4mM) 1.03 ± 0.015; (concentration: 6mM) 1.01 ± 0.023. Besides, the NP40-soluble protein abundance is, setting by setting: (concentration: 8mM) 0.997 ± 0.031; (concentration: 10mM) 0.976 ± 0.034.
In the case of DHX9 (UniProt Q08211), the NP40-soluble protein abundance runs as follows: (concentration: 0.1mM) 1.03 ± 0.088; (concentration: 0.5mM) 1.13 ± 0.16; (concentration: 1mM) 1.06 ± 0.17; (concentration: 2mM) 1.2 ± 0.26; (concentration: 4mM) 1.32 ± 0.28; (concentration: 6mM) 1.49 ± 0.37. The NP40-soluble protein abundance is, setting by setting: (concentration: 8mM) 1.52 ± 0.3; (concentration: 10mM) 1.64 ± 0.33.
MTM1 (UniProt Q13496): the NP40-soluble protein abundance (concentration: 0.1mM) came to 1.01 ± 0.078; the NP40-soluble protein abundance (concentration: 0.5mM) came out at 1.08 ± 0.088; the NP40-soluble protein abundance (concentration: 1mM) stood at 0.961 ± 0.043; the NP40-soluble protein abundance (concentration: 2mM) came to 0.99 ± 0.076; the NP40-soluble protein abundance (concentration: 4mM) was 0.933 ± 0.093; the NP40-soluble protein abundance (concentration: 6mM) came to 0.962 ± 0.093. In addition, the NP40-soluble protein abundance (concentration: 8mM) was 0.93 ± 0.057 and the NP40-soluble protein abundance (concentration: 10mM) was 0.891 ± 0.087.
